Marburg entry inh – qHTS for inhibitors of binding or entry into cells for Marburg Virus; Marburg virus pseudotyped entry inhibition, cell reporter; Potency, µM (titrated, usually from 37.8 µM), hits mostly inhibitors; hit rate 1.8% among 300,000; AID 540276, 2011; calls by dose curve; tested in HEK293 cells
HCV inhibitor – qHTS Assay for Inhibitors of Hepatitis C Virus (HCV); Huh7.5.1 HCVcc-Cre infection, luciferase reporter, 44 h; Potency, µM (titrated, usually from 41.8 µM), actives largely listed as inhibitors; hit rate 3.4% among 340,000; AID 651820, 2012
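Cells (1,000/well) were plated 4 h before compound, then infected with HCVcc-Cre virus (~0.5 moi). After 44 h further culture, infection was read as luciferase luminescence following a 15 min substrate incubation at room temperature.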
Pf growth 48h – Primary qHTS for delayed death inhibitors of the malarial parasite plastid, 48 hour incubation. P. falciparum luciferase growth in erythrocytes, 48 h. Potency, µM (titrated, usually from 28.7 µM), hits mostly inhibitors. hit rate 5.9% among 310,000
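A one-generation exposure of luciferase-tagged malaria parasites in RPMI 1640/Albumax erythrocyte culture, 37 C and 5% CO2. Inhibition is inferred from decreased luminescence after adding detection reagent.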
LASV entry inh – qHTS for Inhibitors of binding or entry into cells for Lassa Virus. Potency, µM (highest dose often 37.9 µM), actives largely listed as inhibitors. hit rate 1.2% among 300,000. Lassa virus pseudotype entry inhibition, cell reporter. AID 540256, 2011; calls by dose curve; tested in HEK293 cells; note: nearly all actives have a fitted effect of over 50% in size
HCMV inh – qHTS Assay for inhibitors of the human cytomegalovirus (HCMV); hit rate 4.5% among 410,000; activity change, negative = inhibition, % at 57.5 µM; HFF cells, HCMV-luciferase reporter, 72 h; stronger effect = lower value; in the data active = activity change below about -60%; inconclusive = no clear call, values can overlap the other calls; inactive = above about -39%
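Two compound doses tested in HFFs infected with HCMV-luciferase, MOI 1 PFU/cell, 72 h at 37C. Lysate luminescence read with OneGlo; data normalized against buffer-only and 10uM Salinomycin inhibitor controls.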
Pf growth 96h – Primary qHTS for delayed death inhibitors of the malarial parasite plastid, 96 hour incubation. P. falciparum luciferase reporter growth, 96 h. Potency, µM (top dose mostly 28.7 µM), actives largely listed as inhibitors. hit rate 6.9% among 320,000. AID 504834, 2011
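Parasite growth measured via integrated firefly luciferase reporter in P. falciparum. Infected erythrocytes at 2% hematocrit, 0.05% parasitemia final were treated 96 hours at 37 C under 5% CO2, and luminescence was read.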
Hits are given with their value. A selection: hits, their analogues and other compounds. The true share with any hit is near 14%. Unless noted, calls come from the whole dose curve; as a rule, active = well fitted inhibition curve with a large enough effect; inconclusive = small, poorly fitted or top-dose-only effect, or another doubt; inactive = no such curve, though single readings can be large or run the other way.

N#Cc1c(NC(=O)CSc2nnc(-c3ccncc3)n2CC2CCCO2)sc2c1CCCC2 (stereo not drawn) was read as Marburg entry inh inactive, HCV inhibitor inactive, Pf growth 48h inactive, LASV entry inh inactive, HCMV inh -80 and Pf growth 96h inconclusive.
O=C(COc1ccc(S(=O)(=O)N2CCOCC2)cc1)N1CCCCCC1 was read as Marburg entry inh inactive, HCV inhibitor inactive, Pf growth 48h inconclusive, LASV entry inh inactive, HCMV inh -85 and Pf growth 96h inactive.
For COC(=O)c1cn(NC(=O)C2CCC(C(C)(C)C)CC2)c(=O)c2ccccc12 (stereo not drawn) the results were Marburg entry inh inactive, HCV inhibitor inactive, Pf growth 48h inactive, LASV entry inh inactive, HCMV inh inactive and Pf growth 96h 4.15µM.
For Cc1ccc(S(=O)(=O)NN=C2CCc3ccccc32)cc1 the results were HCMV inh inactive.
Screening C(=Cc1cccnc1)c1ccncc1 returned Marburg entry inh inactive, HCV inhibitor inactive, LASV entry inh inactive and HCMV inh inactive.
Screening COc1ccc(-c2nc(CNS(=O)(=O)c3cccc(F)c3)cs2)cc1 returned Marburg entry inh inactive, LASV entry inh inactive and HCMV inh inconclusive.
CCOc1ccc(NC(=O)c2nn(C)c3c2COc2ccccc2-3)cc1 was read as Marburg entry inh inactive, LASV entry inh inactive and HCMV inh inactive.
For COc1ccccc1Nc1nc(N2CCCC2)nc(N2CCOCC2)n1 the results were HCMV inh inactive.
Screening O=C(N/N=C1\CCSc2ccc(F)cc21)c1cccnc1 returned HCV inhibitor inactive, Pf growth 48h inactive, HCMV inh inactive and Pf growth 96h inactive.
CCc1ccc(CNC(=O)c2c(C)oc3ncn(CC(C)C)c(=O)c23)cc1 was read as LASV entry inh inactive and HCMV inh inactive.
`Cc1ccn2c(=O)c(NC(=O)c3ccc4c(c3)OCO4)c(C)nc2c1` gave HCMV inh inactive.
`COc1cc2[nH]c(=O)n(CCCCCC(=O)N3CCN(c4cccc(C(F)(F)F)c4)CC3)c(=O)c2cc1OC` gave Marburg entry inh inconclusive, LASV entry inh inconclusive and HCMV inh -70.
Screening COc1ccc(/C=N/NC(=O)c2ccc(Br)cc2)c(OC)c1 returned Marburg entry inh inactive, HCV inhibitor inactive, Pf growth 48h inconclusive, LASV entry inh inactive, HCMV inh inconclusive and Pf growth 96h inconclusive.
Screening Cn1c(Cc2ccccc2)nnc1SCC(=O)Nc1ccccc1N1CCOCC1 returned Marburg entry inh inactive, HCV inhibitor inactive, Pf growth 48h inactive, LASV entry inh inactive, HCMV inh inactive and Pf growth 96h inactive.
N#CCSc1nc2c(sc(=S)n2Cc2ccco2)c(=O)n1-c1ccc(F)cc1 was read as Marburg entry inh inconclusive, HCV inhibitor inconclusive, Pf growth 48h inconclusive, LASV entry inh inactive, HCMV inh -107 and Pf growth 96h inconclusive.
COC(=O)NC(NC(=S)Nc1ccc([N+](=O)[O-])cc1)C(Cl)(Cl)Cl (stereo not drawn) was read as Marburg entry inh inconclusive, HCV inhibitor inconclusive, Pf growth 48h 12µM, LASV entry inh inactive, HCMV inh inconclusive and Pf growth 96h inactive.
O=C(CN1C2CCC1CC(O)(c1cccnc1)C2)Nc1ccc2c(c1)OCO2 (stereo not drawn) was read as Marburg entry inh inactive, HCV inhibitor inactive, Pf growth 48h inactive, LASV entry inh inactive, HCMV inh inactive and Pf growth 96h 8.3µM.
O=C(NCC1COc2ccccc2O1)c1cccc(S(=O)(=O)N2CCCCC2)c1 (stereo not drawn) was read as HCV inhibitor inconclusive, Pf growth 48h inconclusive, HCMV inh inactive and Pf growth 96h inconclusive.
For CN(C)c1cc2c(c(N(C)C)c1)C(=O)c1ccccc1C2=O the results were Marburg entry inh inactive, HCV inhibitor inconclusive, Pf growth 48h inconclusive, LASV entry inh inactive, HCMV inh inactive and Pf growth 96h 4.15µM.
For COc1ccc(Cl)cc1NC(=O)CSc1nc(=O)[nH]c2c1CCC2 the results were LASV entry inh inactive and HCMV inh inactive.
